Results as given in PubChem BioAssay (NCI).
Compounds without any hit were thinned out: in the full panel of roughly 83,000, 20% have a hit.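 Compound tested at a single concentration for 48 hours in 96-well plates; a percent growth value below 10 was scored as active.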 The source made the active and inactive calls.

Experiments:
Assay in all cases: NCI-60 one-dose screen, 48 h (100 = growth as untreated, 0 = no growth, -100 = all killed)
Details in all cases: 10 µM unless noted
T-47D breast = tested on: T-47D breast
BT-549 breast = tested on: BT-549 breast
MDA-MB-435 melanoma = tested on: MDA-MB-435 melanoma
SW-620 colon = tested on: SW-620 colon
MCF7 breast = tested on: MCF7 breast
HCT-116 colon = tested on: HCT-116 colon
HCC-2998 colon = tested on: HCC-2998 colon
KM12 colon = tested on: KM12 colon

Measured: growth

COc1ccc2nc3cc(Cl)ccc3c(N3CCN(c4nccc(NCc5ccccc5)n4)CC3)c2c1
inactive: T-47D breast 41.8% | BT-549 breast 27.5% | MDA-MB-435 melanoma 73.9% | SW-620 colon 68% | MCF7 breast 24.6% | HCT-116 colon 25.8% | HCC-2998 colon 84.3% | KM12 colon 77%

COc1ccc(Cl)cc1Nc1nc(C(F)(F)F)ccc1C(=O)N/N=C/c1cccnc1
inactive: T-47D breast 46.9% | BT-549 breast 47.1% | MDA-MB-435 melanoma 58.4% | SW-620 colon 47.5% | MCF7 breast 33.3% | HCT-116 colon 43.2% | HCC-2998 colon 53.6% | KM12 colon 59.5%

Oc1ccc2c(=S)cc(-c3ccc(Br)cc3)oc2c1O
active: T-47D breast 2.92% | SW-620 colon 5.25% | MCF7 breast -31.9% | HCT-116 colon -22%
inactive: BT-549 breast 44.6% | MDA-MB-435 melanoma 23.3% | HCC-2998 colon 73.8% | KM12 colon 12.9%

C/C(Cc1ccc(Cl)cc1)=C(\c1ccc(OCCN2CCCCCC2)cc1)c1ccc(OC(=O)C2CCCCC2)cc1
inactive: T-47D breast 49.1% | BT-549 breast 86.6% | MDA-MB-435 melanoma 58.7% | SW-620 colon 56.9% | MCF7 breast 29.6% | HCT-116 colon 44% | HCC-2998 colon 10.4% | KM12 colon 53.1%

O=C1C[C@H](Sc2nc(-c3ccc(F)cc3)cc(C(F)(F)F)n2)[C@H]2CO[C@@H]1O2
inactive: T-47D breast 62.3% | BT-549 breast 111% | MDA-MB-435 melanoma 102% | SW-620 colon 67.5% | MCF7 breast 46.4% | HCT-116 colon 75.6% | HCC-2998 colon 105% | KM12 colon 101%

CC(=O)CC(C)(C)c1ccc(Cl)cc1
inactive: T-47D breast 94.2% | BT-549 breast 101% | MDA-MB-435 melanoma 104% | SW-620 colon 100% | MCF7 breast 105% | HCT-116 colon 97.5% | HCC-2998 colon 98.7% | KM12 colon 108%

CCCCCCCCCCCCS(=O)CC(C)O (stereo unspecified)
inactive: T-47D breast 98.2% | BT-549 breast 109% | MDA-MB-435 melanoma 96.3% | SW-620 colon 106% | MCF7 breast 93.2% | HCT-116 colon 109% | HCC-2998 colon 111% | KM12 colon 116%

CS(CCCCN=C=S)=NC(=O)c1c(F)c(F)c(F)c(F)c1F (stereo unspecified)
inactive: T-47D breast 19.1% | BT-549 breast 95.7% | MDA-MB-435 melanoma 70.8% | SW-620 colon 52.6% | MCF7 breast 22.8% | HCT-116 colon 54% | HCC-2998 colon 104% | KM12 colon 55.8%

CC(C)[C@@H]1CC[C@]2(C(=O)NCCCCN=C(N)N)CC[C@]3(C)[C@H](CC[C@@H]4[C@@]5(C)CCC(=O)C(C)(C)[C@@H]5CC[C@]43C)[C@@H]12
inactive: T-47D breast 37.4% | BT-549 breast 90.5% | MDA-MB-435 melanoma 56.2% | SW-620 colon 71.3% | MCF7 breast 33.5% | HCT-116 colon 72.9% | HCC-2998 colon 53.7% | KM12 colon 40.9%

O=C([C@@H](COCc1ccccc1)N1C(=O)[C@@H](N2C(=O)OC[C@@H]2c2ccccc2)[C@H]1/C=C/c1ccccc1)N1CCC(CCN2CCCCC2)CC1
inactive: T-47D breast 77.2% | BT-549 breast 90% | MDA-MB-435 melanoma 97.7% | SW-620 colon 98% | MCF7 breast 74.9% | HCT-116 colon 83.1% | HCC-2998 colon 84% | KM12 colon 97.1%

O=C(CN1CCN(c2cc3c(cc2F)c(=O)c(C(=O)O)cn3C2CC2)CC1)Nc1nc(-c2ccc(Cl)cc2)cs1
inactive: T-47D breast 40.2% | BT-549 breast 26.3% | MDA-MB-435 melanoma 25.2% | SW-620 colon 26.2% | MCF7 breast 23.5% | HCT-116 colon 13.7% | HCC-2998 colon 29.8% | KM12 colon 21.8%

C=C1CC2(OC1=O)C(=O)Nc1ccccc12 (stereo unspecified)
active: SW-620 colon 4%
inactive: T-47D breast 37.3% | BT-549 breast 75.3% | MDA-MB-435 melanoma 49.7% | MCF7 breast 16.4% | HCT-116 colon 31.4% | HCC-2998 colon 90.1% | KM12 colon 97.3%

CC(C)n1cc2c(N)ncnc2n1
inactive: T-47D breast 93.9% | BT-549 breast 101% | MDA-MB-435 melanoma 98.6% | SW-620 colon 110% | MCF7 breast 102% | HCT-116 colon 102% | HCC-2998 colon 122% | KM12 colon 111%

Cc1ccc(NC(=O)c2sc3nc4c(cc3c2N)C(=O)CCC4)cc1C
inactive: T-47D breast 24.1% | BT-549 breast 48.7% | SW-620 colon 18.9% | MCF7 breast 10.7% | HCT-116 colon 28.4% | HCC-2998 colon 27.3% | KM12 colon 19.5%
active: MDA-MB-435 melanoma -55.5%

CNCc1cccc2c1OCCOCCOCCN(C)S(=O)(=O)c1ccc(cc1)-c1cnc(N)c(n1)C(=O)N2
inactive: T-47D breast 47% | BT-549 breast 55.6% | MDA-MB-435 melanoma 46.2% | SW-620 colon 37.8% | MCF7 breast 42.2% | HCT-116 colon 15.4% | HCC-2998 colon 75.5% | KM12 colon 43.6%

O=C(O)c1cccnc1Br
inactive: T-47D breast 85.4% | BT-549 breast 110% | MDA-MB-435 melanoma 102% | SW-620 colon 110% | MCF7 breast 96.8% | HCT-116 colon 98.1% | HCC-2998 colon 98.5% | KM12 colon 113%

COc1ccc(-c2cc(-c3cccnc3)nc3sc4c(=O)n(-c5ccc(C)cc5)cnc4c23)cc1OC
inactive: T-47D breast 98.7% | BT-549 breast 100% | MDA-MB-435 melanoma 98.7% | SW-620 colon 96.2% | MCF7 breast 97% | HCT-116 colon 99.1% | HCC-2998 colon 109% | KM12 colon 101%

CN1CCCCC1CCN1c2ccccc2Sc2ccc(Br)cc21 (stereo unspecified)
inactive: T-47D breast 77.9% | BT-549 breast 68.5% | MDA-MB-435 melanoma 20.4% | SW-620 colon 79.6% | MCF7 breast 21% | HCT-116 colon 28.8% | HCC-2998 colon 51.3% | KM12 colon 60.7%

Nc1c(C(=O)Nc2cccc3c2OCCO3)sc2nc3c(cc12)CN(Cc1ccccc1)CC3
inactive: T-47D breast 68.2% | BT-549 breast 69.7% | SW-620 colon 47.6% | MCF7 breast 28.3% | HCT-116 colon 45.4% | HCC-2998 colon 101% | KM12 colon 59.4%
active: MDA-MB-435 melanoma 6.47%

CC1=CC(=O)CC(C)(C)[C@@]1(O)/C=C/[C@@H](C)O
inactive: T-47D breast 91.7% | BT-549 breast 105% | MDA-MB-435 melanoma 102% | SW-620 colon 105% | MCF7 breast 84.6% | HCT-116 colon 101% | HCC-2998 colon 94.7% | KM12 colon 102%

CN1CCCCC1CCN1c2ccccc2Sc2ccc(Cl)cc21 (stereo unspecified)
inactive: T-47D breast 71.1% | BT-549 breast 73.8% | MDA-MB-435 melanoma 27% | SW-620 colon 73.4% | MCF7 breast 21.6% | HCT-116 colon 30.6% | HCC-2998 colon 61.1% | KM12 colon 60%

COc1ccccc1N1CCN(CCn2c(=O)c3c(c4ccccc4n3C)n(C)c2=O)CC1
inactive: T-47D breast 64.4% | BT-549 breast 99.3% | MDA-MB-435 melanoma 106% | SW-620 colon 98.9% | MCF7 breast 93.2% | HCT-116 colon 98.4% | HCC-2998 colon 104% | KM12 colon 103%

CC(=O)/C(=C/c1cccc(Cl)c1)C(=O)c1ccccc1
inactive: T-47D breast 63.6% | BT-549 breast 72.6% | MDA-MB-435 melanoma 72.7% | SW-620 colon 71.3% | MCF7 breast 34% | HCT-116 colon 41.7% | HCC-2998 colon 99.9% | KM12 colon 54.8%

O=C(CCN1CCOCC1)Nc1ccc(Cn2nnc3c2C(=O)c2nnn(Cc4ccc(NC(=O)CCN5CCOCC5)cc4)c2C3=O)cc1
inactive: BT-549 breast 29.6% | SW-620 colon 30.7% | KM12 colon 43%
active: T-47D breast -3.09% | MDA-MB-435 melanoma -76.2% | MCF7 breast -56.3% | HCT-116 colon -15.6% | HCC-2998 colon -7.48%

Cc1cc(=O)oc2cc(Oc3nc(-c4cccs4)cn4c(-c5cccs5)cnc34)ccc12
inactive: T-47D breast 54.7% | BT-549 breast 25% | MDA-MB-435 melanoma 61.3% | SW-620 colon 56.7% | MCF7 breast 59.9% | HCT-116 colon 58.7% | HCC-2998 colon 78.1% | KM12 colon 59.6%

CCC(c1ccc(O)cc1)C(CC)c1ccc(O)c(F)c1 (stereo unspecified)
inactive: T-47D breast 65.8% | BT-549 breast 92.9% | MDA-MB-435 melanoma 75.1% | SW-620 colon 93.7% | MCF7 breast 103% | HCT-116 colon 59% | HCC-2998 colon 96.4% | KM12 colon 82.6%

COc1ccc(CCN2CC=Cn3c2nc2ccccc2c3=O)cc1
active: MDA-MB-435 melanoma -4.94% | HCC-2998 colon 5.15% | KM12 colon 4.27%
inactive: T-47D breast 75% | BT-549 breast 17.2% | SW-620 colon 25.9% | MCF7 breast 18.9% | HCT-116 colon 10.2%

CCCCCCCCCCCCCCCC[N+]1(CC)CCCC1
active: BT-549 breast -25.8% | MDA-MB-435 melanoma -60.6% | SW-620 colon -8.83% | MCF7 breast -18.2% | HCT-116 colon -46.4% | HCC-2998 colon -59.5% | KM12 colon -90.6%
inactive: T-47D breast 18.6%

Cn1cc(-c2nc(-c3c[nH]c4ccccc34)cs2)c2cccnc21
active: T-47D breast 0.223% | BT-549 breast 7.05% | MDA-MB-435 melanoma 1.86%
inactive: SW-620 colon 32% | MCF7 breast 14.7% | HCT-116 colon 26.3% | HCC-2998 colon 54.7% | KM12 colon 27.4%

CCN(CC)CCCC(C)NCCCNc1cccc2cccnc12 (stereo unspecified)
inactive: T-47D breast 89.5% | BT-549 breast 102% | MDA-MB-435 melanoma 106% | SW-620 colon 96.5% | MCF7 breast 95.9% | HCT-116 colon 95.4% | HCC-2998 colon 82.5% | KM12 colon 102%

CCCCCN(CCCCC)CCC[C@@H](C)[C@H]1CC[C@H]2[C@@H]3[C@H](OCCCN)C[C@@H]4C[C@H](OCCCN)CC[C@]4(C)[C@H]3C[C@H](OCCCN)[C@]12C
active: MDA-MB-435 melanoma -13.6%
inactive: T-47D breast 68.1% | BT-549 breast 55% | SW-620 colon 45.9% | MCF7 breast 74.8% | HCT-116 colon 22.7% | HCC-2998 colon 59.6% | KM12 colon 22.5%

COc1ccc(-c2nc(Nc3cc(C)[nH]n3)c3ccccc3n2)cc1
inactive: T-47D breast 28.6% | BT-549 breast 51.7% | MDA-MB-435 melanoma 26.6% | SW-620 colon 35.4% | MCF7 breast 22.1% | HCT-116 colon 29.5% | HCC-2998 colon 74.2% | KM12 colon 18.3%
